{"source": "PubChem BioAssay (EPA / NIEHS)", "note": "Several values for one entry are separate records, joined by “and”; a condition that tells them apart may be missing. Identical values can stand only once. Results filed as inconclusive are left out. Activity calls are given as the source filed them. How the source made its calls: active means hit-call score of the fitted dose curve at least 0.9, where 1 is the maximum; inconclusive means response in the unintended direction; inactive means score below 0.9."}
{"test": "ACEA_AR_antagonist_AUC_viability: ACEA Biosciences xCELLigence Real-Time Cell Analysis on Androgen Receptor Antagonism for Viability (AID 2283776);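 further: 22Rv1 human prostate cancer cells growing on impedance electrode plates; area under impedance growth curve at 80 h after dosing as viability; hits lower the growth signal relative to DMSO meaning cytotoxicity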", "method_in_brief": "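Real-time electrical impedance tracks 22Rv1 proliferation after continuous compound exposure (top 100 uM final, 1:4 steps, 8 concentrations). The 80 h area-under-curve serves as the cytotoxicity readout relative to DMSO.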"}
{"smiles": "O=C(c1ccccc1)c1ccccc1", "outcome": "inactive"}
{"smiles": "CC(=O)Nc1ccc(O)cc1", "outcome": "inactive"}
{"smiles": "CC(C)[C@@H]1CC[C@@H](C)C[C@H]1O", "AC50": "0.541 µM (active)"}
{"smiles": "CCCCc1ccc2ccccc2c1S(=O)(=O)O", "outcome": "inactive"}
{"smiles": "CC(O)COc1ccccc1", "note": "(stereo not given)", "outcome": "inactive"}
{"smiles": "CCCCCCCCCC=CCC1CC(=O)OC1=O", "note": "(stereo not given)", "outcome": "inactive"}
{"test": "ACEA_ER_AUC_viability: ACEA Biosciences xCELLigence Real-Time Cell Analysis on Estrogen Receptor Agonism for Viability (AID 2283782);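 further: hit means loss of impedance signal meaning reduced cell growth or viability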", "method_in_brief": "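Viability endpoint: reduced impedance area under the curve relative to DMSO, recorded by real-time electrode sensing over ~80 h of continuous exposure. Duplicate plates of T47D in hormone-depleted medium; eight concentrations, 1:4 dilutions, 100 uM maximum.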"}
{"smiles": "Oc1cc2ccccc2cc1O", "AC50": "40.8 µM (active)"}
{"smiles": "C=CC(=O)OCCN(CC)CC", "outcome": "inactive"}
{"smiles": "CC(C)(C)C1CCCCC1O", "note": "(stereo not given)", "AC50": "77.7 µM (active)"}
{"smiles": "Nc1ccn([C@@H]2O[C@H](CO)[C@@H](O)C2O)c(=O)n1", "note": "(stereo not given in full)", "AC50": "9.92 µM (active)"}
{"smiles": "CCC(=O)O", "outcome": "inactive"}
{"smiles": "C/C=C/C(=O)C1=C(C)CCCC1(C)C", "outcome": "inactive"}
{"smiles": "O=C1c2ccc(O)c(O)c2C(=O)c2c(O)ccc(O)c21", "AC50": "6.67 µM (active)"}
{"smiles": "CCCCC(CC)C(=O)OCCOCCOCCOCCOC(=O)C(CC)CCCC", "note": "(stereo not given)", "outcome": "inactive"}
{"smiles": "O=C(O)CCC(F)(F)C(F)(F)C(F)(F)C(F)(F)C(F)(F)C(F)(F)F", "outcome": "inactive"}
{"smiles": "c1cc[nH]c1", "AC50": "50 µM (active)"}
{"smiles": "Clc1ccc2c(Cl)ccnc2c1", "outcome": "inactive"}
{"smiles": "CC1=NN(c2ccccc2)C(=O)C1", "outcome": "inactive"}
{"smiles": "c1ccc2c(c1)CCC2", "outcome": "inactive"}
{"smiles": "CCC(C)c1nccnc1OC", "note": "(stereo not given)", "outcome": "inactive"}
{"smiles": "CC(C)[C@@H]1CC[C@@H](C)C[C@H]1O", "outcome": "inactive"}
{"smiles": "OCCN1CN(CCO)CN(CCO)C1", "AC50": "81.8 µM (active)"}
{"smiles": "CCCCc1ccc2ccccc2c1S(=O)(=O)O", "outcome": "inactive"}
{"smiles": "O=C1C=CC(=O)N1c1cccc(N2C(=O)C=CC2=O)c1", "AC50": "23.6 µM (active)"}
{"smiles": "CCOC=C(C(=O)OCC)C(=O)OCC", "outcome": "inactive"}
{"smiles": "Cc1cncc(C)c1", "AC50": "12.1 µM (active)"}
{"smiles": "CNNCc1ccc(C(=O)NC(C)C)cc1", "outcome": "inactive"}
{"smiles": "CCCCCC(C)OC(=O)COc1ccc(Cl)c2cccnc12", "note": "(stereo not given)", "outcome": "inactive"}
{"smiles": "NCc1cccc(CN)c1", "outcome": "inactive"}
{"smiles": "CC(O)COc1ccccc1", "note": "(stereo not given)", "outcome": "inactive"}
{"smiles": "COc1cccc(O)c1", "outcome": "inactive"}
{"smiles": "CCCCCCCCCC=CCC1CC(=O)OC1=O", "note": "(stereo not given)", "outcome": "inactive"}
{"smiles": "O=C(O)CCC(F)(F)C(F)(F)C(F)(F)C(F)(F)C(F)(F)F", "outcome": "inactive"}
{"smiles": "CN(CCO)S(=O)(=O)C(F)(F)C(F)(F)C(F)(F)C(F)(F)C(F)(F)C(F)(F)C(F)(F)C(F)(F)F", "outcome": "inactive"}
{"smiles": "CN(C)c1ccc(C(=C2C=CC(=[N+](C)C)C=C2)c2ccccc2)cc1", "AC50": "3.16 µM (active) and 3.1 µM (active)"}
